According to ChEMBL document CHEMBL3988442, “University of Dundee, Small-Polar-MMV Screening Library” (2021):
In all, about 69,000 compounds went through this assay and about 420 (0.61%) showed an effect of 50% or more. Shown is part of a subset that was picked to be rich in strong results.

Target: T1, Histidine--tRNA ligase (Leishmania infantum) (UniProt A4I591)
T1 sequence (whole entry): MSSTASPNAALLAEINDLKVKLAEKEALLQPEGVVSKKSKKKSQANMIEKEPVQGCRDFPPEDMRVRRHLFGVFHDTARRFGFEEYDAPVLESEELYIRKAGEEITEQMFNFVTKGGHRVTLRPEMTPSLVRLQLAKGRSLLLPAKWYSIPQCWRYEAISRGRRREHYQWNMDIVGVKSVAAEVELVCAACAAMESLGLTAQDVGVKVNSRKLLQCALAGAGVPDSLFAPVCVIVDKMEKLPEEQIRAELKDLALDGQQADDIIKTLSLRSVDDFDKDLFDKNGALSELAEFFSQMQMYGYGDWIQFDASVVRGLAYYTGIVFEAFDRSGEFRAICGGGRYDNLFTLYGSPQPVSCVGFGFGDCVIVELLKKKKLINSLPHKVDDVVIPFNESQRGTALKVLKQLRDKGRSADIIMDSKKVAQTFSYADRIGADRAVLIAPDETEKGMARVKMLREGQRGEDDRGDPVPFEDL
Experiment: Leishmania infantum Histidine tRNA synthetase (LdHisRS)
Type: functional
Parameters: scale not given: in the data most compounds retested in dose-response had high values
Conditions: 30 µM

| SMILES | Percent Effect [%] |
| --- | --- |
| Cc1ccc2c(c1)C1(CC2)CCN(c2nncs2)CC1 | 24.8 |
| CC(=O)c1ccc(C(=O)N2C[C@@H]3CC[C@H](C2)N(Cc2ccccc2)C3)s1 | 30.1 |
| CCCn1nc2c(cc1=O)CN(Cc1c(C)noc1C)CC2 | 27.3 |
| Cn1c(NCCN2CCCCCC2)c(C#N)c(=O)n(C)c1=O | 24.7 |
| Cc1ccc(F)cc1CC(=O)N1CC[C@@]2(O)CCNC[C@H]2C1 | 4.92 |
| COC(=O)N1CCCN(C(=O)c2cccc3cccnc23)CC1 | 8.26 |
| CNc1nc2c(s1)C(c1cccc(Cl)c1Cl)CC(=O)N2 (stereo not given) | 42.5 |
| CO[C@@H]1CC[C@H]2[C@H]1OCCN2Cc1ccc(F)c(F)c1 | 8.33 |
| Cc1ccc(-c2nc(CN3CCc4nn(C)c(=O)cc4C3)no2)cc1 | 52.4 |
| COc1ccc(CN2CCn3cccc3C2C)cc1F (stereo not given) | 29.5 |
| COCCN1C[C@@H]2CN(c3cnccn3)C[C@@H]2C1=O | 16 |
| CN(C)C(=O)CO[C@H]1CN(Cc2cccc(C#N)c2)[C@@H]2COC[C@H]12 | -11.4 |
| Cc1cccc(CN2C(=O)CO[C@@H]3CN(CCO)C[C@H]32)c1 | 15.4 |
| Cc1ncnc(N2CCCN(c3nc4ccccc4s3)CC2)c1C | 25.7 |
| COc1cccc(CN(C)C(=O)CN2CC(n3nc(C)cc3C)C2)c1 | 62.9 |
| Cc1cccnc1NC(=O)NCc1ccc(N2CCNC(=O)C2)cc1 | 84.9 |
| COc1ccc(CN2C[C@@H]3COC[C@H](N4CCN(C)CC4)[C@@H]3C2)cc1 | 1 |
| CNC(=O)[C@@]12CCO[C@@H]1CCN(S(=O)(=O)c1ccc(C)cc1)C2 | -5 |
| CNC(=O)[C@H]1C[C@@H]2CCN(Cc3ccc4c(c3)OCO4)C[C@@H]2O1 | 14.6 |
| O=C(c1nc2c(s1)CCCN2CC1CC1)N1CCCC1 | 40 |
| COc1cccn(CC(=O)N2CCC3(CCNCC3)C2)c1=O | 116 |
| CN1[C@@H](C(=O)NCC2CC2)C[C@H]2CN(Cc3cccc(C#N)c3)C[C@H]21 | 17.4 |
| c1ccc(OC2COC3(CCN(Cc4ccccn4)CC3)C2)cc1 (stereo not given) | 15 |
| COc1ccsc1C(=O)NCCNc1ccccc1 | 11.7 |
| CCn1nc2c(cc1=O)CN(Cc1nc(-c3ccco3)no1)CC2 | 33 |
| COc1cc(CN2C[C@@H]3CNC(=O)[C@H](C)[C@@H]3C2)cc(OC)c1 | 21.1 |
| COc1cccc(C2CC(=O)Nc3nc(N)sc32)c1OC (stereo not given) | 91.4 |
| Cc1ccnc(N2CCN(C[C@]3(O)CCCN4CCCC[C@@H]43)CC2)c1 | 2.86 |

| SMILES | Percent Effect [%] |
| --- | --- |
| Cn1cccc(NC(=O)COc2ccc(Cl)cc2)c1=O | 34.5 |
| CN(C)C(=O)N1C[C@@H]2CC[C@H](C1)N(Cc1ccc3nsnc3c1)C2 | 24 |
| Cc1csc(N2CCN(C(=O)CCC(=O)c3ccc(C)s3)CC2)n1 | 50 |
| Cc1n[nH]c(SCC(=O)N2C[C@H]3CC[C@@H]2CN(c2ncccn2)C3)n1 | 9.38 |
| CCCN(CCC)C(=O)c1cnn(C)c1C | -4 |
| O=C(Nc1c(N2CCCC2)cccc1N1CCCC1)c1ccccn1 | 84.6 |
| Cc1nc(CN2CC[C@H]3[C@H]2CCN3c2nncs2)cs1 | 17.5 |
| c1ccc(Cc2noc(CN3CCc4cncnc4C3)n2)cc1 | 43 |
| c1csc(N2CCCN(c3ncnc4sccc34)CC2)n1 | 22.4 |
| O=C(C1=CCCC1)N1C[C@H]2CCC[C@@]2(COCc2ccncc2)C1 | 25.7 |
| Cc1csc(CN2C[C@@H]3COC[C@]3(C(=O)NCc3ccco3)C2)n1 | 7 |
| CC(C)Cc1ccc(S(=O)(=O)Nc2ccc(=O)n(C)c2)cc1 | 91 |
| CCN(Cc1ccc(O)c(C(=O)O)c1)CC1CCCO1 (stereo not given) | 16.4 |
| COCc1nc2c(o1)CN(C(=O)NCc1ccccc1)C2 | 16 |
| Cc1ccc(CN2CCN(C(=O)C3CCC3)[C@@H]3CS(=O)(=O)C[C@@H]32)cc1C | 20.6 |
| CCc1ccc(NC(=O)N2C[C@H]3CC[C@@]4(N=C(C)N(C)C4=O)[C@H]3C2)cc1 | 24.7 |
| O=C(Nc1cccnc1)C1=Cc2ccccc2OC1 | 25 |
| Cc1cc(C(=O)N2C[C@@H]3CN(S(C)(=O)=O)CCO[C@@H]3C2)c(C)o1 | -1.75 |
| Cc1cc(-c2nn(C)c(Cl)c2CN2CCOCC(O)C2)no1 (stereo not given) | 15.2 |
| O=C(Cc1ccsc1)N1C[C@@H]2COC[C@]2(COc2cccnc2)C1 | 15.4 |
| Cc1nc(CN(C)C2CCN(Cc3nc4ccccc4n3C)C2)no1 (stereo not given) | 10.3 |
| COCC(=O)N[C@H]1C[C@H]2C(=O)NC[C@@H](CCC(=O)NC3CC3)N2C1 | 5.56 |
| Cc1sc2nc(CCN)nc(N(CCN(C)C)CC3CCCO3)c2c1C (stereo not given) | 4.42 |
| O=C(Nc1c(N2CCCC2)cccc1N1CCCC1)c1cnsn1 | 15.4 |
| O=S(=O)(c1cccs1)N1CC[C@H]2[C@H]1CCN2c1ncccn1 | 11.7 |
| CCCc1nc(CN2CCOC(CNc3cccnn3)C2)cs1 (stereo not given) | 69 |
| CCOc1ccc2nc(CN3CCOC(CN)C3)ccc2c1 (stereo not given) | 13.4 |
